# Assay results as given in the supplement of paper PMC12024529.
# Test system: HEK293 WT BDD-FVIII-Gluc
# Experiment: secreted FVIII-Gluc luciferase Z-score vs DMSO control; higher = more FVIII-Gluc secretion
# Settings: 5 µM
# Description: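 Natural plant-compound library (480 compounds, ST catalogue IDs) screened on HEK293 cells stably expressing WT BDD-FVIII-Gaussia luciferase fusion at 5 µM. Secreted Gluc activity in the medium is given as a Z-score relative to DMSO controls.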
row,SMILES,secreted FVIII-Gluc luciferase Z-score
1,COc1cc2c(C(=O)c3ccccc3)c3c4c(cc(OC)c(OC)c4c2cc1OC)CCN3C,-1.18
2,CC1OC(OCC2OC(Oc3c(-c4ccc(O)c(O)c4)oc4cc(O)cc(O)c4c3=O)C(O)C(O)C2O)C(O)C(O)C1O (centres undefined),-0.909
3,O=C(O)CCCCC1CCSS1 (centres undefined),-0.0345
4,C1CCN2CC3CC(CN4CCCC[C@H]34)C2C1 (some centres undefined),1.22
5,Nc1ccn([C@@H]2O[C@H](CO)[C@@H](OP(=O)(O)O)[C@H]2O)c(=O)n1,-0.278
6,CC(C)=CCC/C(C)=C\COc1c2ccoc2cc2oc(=O)ccc12,-0.466
7,COc1cc2oc(=O)cc(C)c2cc1OC,0.58
8,C[C@@H]1O[C@@H](O[C@H]2[C@H](Oc3cc(O)c4c(c3)O[C@H](c3ccc(O)cc3)CC4=O)O[C@H](CO)[C@@H](O)[C@@H]2O)[C@H](O)[C@H](O)[C@H]1O,1.39
9,Cc1cn([C@H]2C[C@H](O)[C@@H](CO)O2)c(=O)[nH]c1=O,0.713
10,COc1ccc2c3c1O[C@H]1C[C@@H](O)C=CC31CCN(C)C2 (some centres undefined),0.116
11,COc1cc2nc(N3CCN(C(=O)c4ccco4)CC3)nc(N)c2cc1OC,0.161
12,COc1cc([C@@H]2c3cc4c(cc3C(OC3OC5COC(C)OC5C(O)C3O)C3COC(=O)[C@@H]32)OCO4)cc(OC)c1O (some centres undefined),-6.37
13,O=c1cc(-c2ccccc2)oc2cc(O)cc(O)c12,0.596
14,COc1cccc(-c2oc3ccccc3c(=O)c2O)c1,0.776
15,NC(Cc1c[nH]c2ccccc12)C(=O)NCC(=O)O (centres undefined),-1.06
16,O=C(O)C1(O)CC(O)C(O)C(O)C1 (centres undefined),0.456
17,O=c1cc(-c2cccc(O)c2)oc2c(O)c(O)ccc12,-0.194
18,Nc1ncnc2c1ncn2[C@H]1C[C@H](O)[C@@H](CO)O1,1.23
19,c1coc(CNc2ncnc3nc[nH]c23)c1,0.193
20,C=C1C(=O)O[C@@H]2C3OC3(C)CC/C=C(\C)CC[C@@H]12 (some centres undefined),-0.0355

row,SMILES,secreted FVIII-Gluc luciferase Z-score
1,C[C@H]1c2ccoc2CC2[C@H]1CCC1[C@@](C)(CC(=O)O)CCC[C@]21C (some centres undefined),0.392
2,C[C@H](CCC(=O)O)[C@H]1CC[C@H]2[C@@H]3[C@H](O)C[C@@H]4C[C@H](O)CC[C@]4(C)[C@H]3CC[C@]12C,0.787
3,C=C(CO)C1Cc2c(ccc3c(=O)c4c(oc23)COc2cc(OC)c(OC)cc2-4)O1 (centres undefined),0.0519
4,CC(C)C1=CC2=CCC3C(C)(C(=O)O)CCC[C@]3(C)C2CC1 (some centres undefined),0.107
5,Nc1ccn(C2CC(O)C(COP(=O)(O)O)O2)c(=O)n1 (centres undefined),0.357
6,CCC(C)(C)C(=O)O[C@H]1C[C@@H](C)C=C2C=C[C@H](C)[C@H](CC[C@@H]3C[C@@H](O)CC(=O)O3)[C@H]21,-0.297
7,O=c1c(O)c(-c2ccc(O)cc2)oc2cc(O)ccc12,0.511
8,CC(=O)O[C@H]1C(=O)[C@@]2(C)C([C@H](OC(=O)c3ccccc3)[C@]3(O)C[C@H](OC(=O)[C@@H](O)[C@@H](NC(=O)c4ccccc4)c4ccccc4)C(C)=C1C3(C)C)[C@]1(OC(C)=O)CO[C@@H]1C[C@@H]2O (some centres undefined),-3.56
9,COc1c(-c2ccccc2)oc2c(ccc3occc32)c1=O,0.489
10,CC(=O)[C@@H]1[C@H]2[C@H](C(=O)[C@H]3OC[C@@H]2O3)[C@H]2C=Cc3ccccc3N21,0.187
11,COc1cc2c(C)c3c4c(cc(OC)c(OC)c4c2cc1OC)CCN3C,-1.2
12,C[C@]12CCC(=O)C=C1CC[C@@H]1[C@@H]2[C@@H](O)C[C@@]2(C)[C@H]1CC[C@]2(O)C(=O)CO,4.35
13,COc1ccc(-c2oc3ccc(C)cc3c(=O)c2O)cc1OC,-0.624
14,CC(C)=CCC[C@H](C)CCO,0.0595
15,C=C[C@@](C)(O)CC[C@@H]1[C@@]2(C)CCCC(C)(C)[C@@H]2CC[C@@]1(C)O,0.556
16,Nc1nc2c(ncn2[C@@H]2O[C@H](COP(=O)(O)O)[C@@H](O)[C@H]2O)c(=O)[nH]1,0.0522
17,O=c1oc2c(O)c(O)cc3c(=O)oc4c(O)c(O)cc1c4c23,0.53
18,CC1(C)[C@@H]2CC[C@@]1(C)C(=O)C2,0.363
19,O=c1cc(-c2ccc(O)c(O)c2)oc2cc(OC3OC(CO)C(O)C(O)C3O)cc(O)c12 (centres undefined),-0.168
